This passage reports outcome and AC50 results from PubChem BioAssay (EPA / NIEHS).

The structures appear in SMILES notation. Calls of active or inactive are those of the source. The calls were made as follows: active = hit-call score of the fitted dose curve at least 0.9, where 1 is the maximum; inactive = score below 0.9.

Sequence of Signal transducer and activator of transcription 3 (Homo sapiens) (P40763 whole entry, looked up): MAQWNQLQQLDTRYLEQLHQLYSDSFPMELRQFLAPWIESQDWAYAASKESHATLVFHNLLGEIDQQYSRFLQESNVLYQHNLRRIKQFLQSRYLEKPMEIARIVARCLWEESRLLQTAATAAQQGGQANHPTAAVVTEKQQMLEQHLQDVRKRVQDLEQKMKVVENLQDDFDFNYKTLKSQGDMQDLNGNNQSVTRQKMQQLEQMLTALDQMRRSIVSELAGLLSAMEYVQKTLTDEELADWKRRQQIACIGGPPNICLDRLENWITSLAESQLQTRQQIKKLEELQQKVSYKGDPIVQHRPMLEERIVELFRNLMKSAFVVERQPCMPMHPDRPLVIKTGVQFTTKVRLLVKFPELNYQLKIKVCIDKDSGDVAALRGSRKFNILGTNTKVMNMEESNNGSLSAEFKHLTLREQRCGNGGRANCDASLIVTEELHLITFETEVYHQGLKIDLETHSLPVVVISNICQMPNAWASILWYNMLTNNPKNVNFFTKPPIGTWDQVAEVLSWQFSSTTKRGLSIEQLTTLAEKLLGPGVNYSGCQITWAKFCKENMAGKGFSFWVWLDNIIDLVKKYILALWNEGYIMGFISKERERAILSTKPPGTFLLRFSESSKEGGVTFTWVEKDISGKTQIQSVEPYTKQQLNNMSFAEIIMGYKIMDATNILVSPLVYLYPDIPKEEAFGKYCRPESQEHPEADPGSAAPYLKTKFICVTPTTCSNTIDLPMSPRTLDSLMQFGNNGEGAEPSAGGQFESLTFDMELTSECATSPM

Read-out in this assay: Signal transducer and activator of transcription 3 (Homo sapiens) (UniProt P40763)
Put plainly: LTEA_HepaRG_STAT3: Life Technologies and Expression Analysis (LTEA) Assay for Signal transducer and activator of transcription (STAT3) using HepaRG (AID 2283529). The following applies: mRNA level, 48 h; actives raise or lower the signal. The method, then: LTEA_HepaRG is a cell based, multiplexed-readout assay that uses HepaRG, a human liver cell line, with measurements taken at 48 hours after chemical dosing on a 96-well plate.LTEA_HepaRG_STAT3 is one of 102 assay component(s) measured in the LTEA HepaRG cell culture assay. It is a marker of Cell proliferation, survival, death.Data from the assay component LTEA_HepaRG_STAT3 was analyzed into 1 endpoint. This assay endpoint, LTEA_HepaRG_STAT3, was analyzed with bidirectional fitting relative to DMSO as the negative control and baseline of activity. Using a type of inducible reporter, measures of mRNA induction for gain or loss-of-signal activity can be used to understand regulation of transcription factor activity. To generalize the intended target to other relatable targets, this assay endpoint is annotated to the dna binding intended target family, where the subfamily is stat protein.
A total of 1060 chemcials from the ToxCast library were tested in eight-point concentration-response experiments. Cell culture and cytotoxicity assays were conducted at Thermo Fisher Scientific's Custom Services facility (Madison, WI). A single lot of human HepaRG cells (Thermo Fisher Scientific, Frederick, MD) was used for the cell culture experiments. 96-well format collagen type I coated plates of human HepaRG cells were prepared using established methods. Briefly, cryopreserved HepaRG cells were thawed, plated at a density of approximately 100,000 cells/well in HepaRG Thaw, Plate, and General Purpose media (HPRG770, Thermo Fisher Scientific), and incubated for 48 hours. 0.5% DMSO was selected as vehicle control to balance the requisite need of DMSO in HepaRG cultures to maintain differentiation (for example, baseline metabolism, proportions of hepatocytes vs. cholangiocytes), while enabling further hepatic receptor pathway activation (for example, PXR and CAR) in response to chemical exposure. 48 hours after plating, the culture medium was replaced with HepaRG Serum-Free Incudtion Media. Cells were exposed to each test chemical in duplicate and maintained in CO2 incubators for another 48 hours. Chemical plates were thawed to room temperature and 200x concentrations of treatment groups were prepared. 8-point conentration-reponse curves were made with the highest exposure at 100 uM, followed by half-log dilutions, all in 0.5% DMSO. Each test plate contained variouse controls, induction positive controls (1mM phenobarbital), cytotoxicity positive controls ([…] aflatoxin B1), vehicle controls (0.5% DMSO), and total lysis controls (0.5% DMSO). Cell morphology images were taken using an Essen IncuCyte FLR automated microscope, with six 96-well plates imaged in about 24 minutes. Images were captured and exported and JPEG files. Spent culture media was transfered to black-well plates for the LDH assay, and remaining media was sorted at -80 C for later use. Cells were treated with RLT buffer and frozen until shipped for gene expression analysis. Total RNA was isolated from the cell suspension in 75 uL of Buffer RLT (Qiagen, Germantown, MD 20874) by Quintiles/Expression Analysis (Durham, NC) using a custom isolation procedure. Total RNA from each plate well was transferred to a preamplification plate. Fluidigm's 96.96 Dynamic ArrayTM (Fluidigm, Amsterdam, the Netherlands) technology was used for gene expression analyses by quantitative reverse transcription polymerase chain reaction (qRT-PCR, performed by Quintiles/Expression Analysis, Durham, NC)89. Standard TaqManTM Assays (Applied Biosystems/ThermoFisher Scientific, Foster City, CA) were used to assess the expression of 93 genes selected based on their selectivity and sensitivity to important hepatic receptors known to be modulated by environmental chemicals; importance in human hepatocyte functionality; and hepatotoxicity. […]
Regarding `Cc1ccc(C)c(O)c1C`, the compound was classed as inactive.

With `O=C(N[C@@H](Cc1ccccc1)[C@@H](O)C(=O)N1C[C@@H](O)[C@@H](O)C1)c1cc2cc(Cl)ccc2[nH]1`, the outcome was inactive.

As for `FC(F)(F)C(F)(F)C(F)(F)C(F)(F)C(F)(F)C(F)(F)CCI`, the compound was classed as inactive.

As to `Cc1cccc(Nc2cc(Cl)nc(SCC(=O)O)n2)c1C`, the compound was classed as inactive.

For the compound `Oc1ccc2ccccc2c1N=Nc1ccccc1`, the concentration at half-maximal activity (AC50) is 16.2 µM (active).

On to `O=[N+]([O-])C(CO)(CO)CO`, for which the compound was classed as inactive.

For `NCC1(Cc2noc(=O)[nH]2)CCCCC1`, the outcome was inactive.

Consider `CCCc1cc(=O)[nH]c(=S)[nH]1`, for which the outcome was inactive.

For `Nc1ccc(S(=O)(=O)c2ccc(N)cc2)cc1`, the AC50 is 0.767 µM (active).

`Cc1nc(C)nc(N2C[C@@H](C)N(c3ccnc([C@@H](C)O)n3)[C@@H](C)C2)n1`: the result was inactive.

As to `CC1(C)CC(N=C=O)CC(C)(CN=C=O)C1` (stereo not given), the outcome was inactive.

With `COc1ccc2c(c1)c(CC(=O)O)c(C)n2C(=O)c1ccc(Cl)cc1`, the outcome was inactive.

With `COc1cc(S(=O)(=O)O)c(C)cc1N=Nc1c(O)ccc2cc(S(=O)(=O)O)ccc12`, the compound was called inactive.

With `Cc1ccc(N(C)C)cc1`, the compound was called inactive.

`Cc1cccc([N+](=O)[O-])c1C`: the compound was classed as inactive.

With `OC[C@@H](O)[C@@H](O)[C@H](O)[C@H](O)CO`, the result was inactive.

As for `COCCOC[C@H](CC1(C(=O)NC2CCC(C(=O)O)CC2)CCCC1)C(=O)Oc1ccc2c(c1)CCC2` (stereo not given in full), the compound was called inactive.

On to `CC1(C)NC(=O)NC1=O`, for which the call was inactive.

Regarding `CN1CCN(Cc2cc(-c3ccc4[nH]c(=O)oc4c3)co2)[C@@H](c2ccc(F)cc2)C1`, the call was inactive.

As for `CC1=C(/C=C/C(C)=C/C=C/C(C)=C/CO)C(C)(C)CCC1`, the compound was classed as inactive.

On to `CCCCc1ccc2c(n1)[C@@H](c1ccc(OC)cc1C[C@H](C)C(=O)O)[C@H](C(=O)O)[C@H]2c1ccc2c(c1)OCO2`, for which the outcome was inactive.

For `COc1cc(-c2nc(NC(=O)c3cc4cc(C)cc(C)c4n3CC(=O)O)sc2CCC2CCCCC2)c(OC)cc1Cl`, the half-maximal activity concentration (AC50) was 19.3 µM (active).

Regarding `CCCCCCCCCCCC(=O)OC`, the compound was classed as inactive.

Take `Nc1ccccc1N`: the result was inactive.

With `CC(CO)OC(C)CO` (stereo not given) (tested in a mixture with another compound), the call was inactive.

As for `CCCCCCCCCCCCCCCCCC(=O)O`, the compound was classed as inactive.

Turning to `C1CCC(SSC2CCCCC2)CC1`, the outcome was inactive.

Turning to `CCCCCCCCCCO`, the outcome was inactive.

For the compound `Nc1nc(N)c2nc(CNc3ccc(C(=O)N[C@@H](CCC(=O)O)C(=O)O)cc3)cnc2n1`, the compound was called inactive.

With `C=CCc1ccc(O)c(OC)c1`, the call was inactive.

Regarding `Cc1c(C(=O)O)c(O)cc2c1C(=O)c1c(O)c([C@@H]3O[C@H](CO)[C@@H](O)[C@H](O)[C@H]3O)c(O)c(O)c1C2=O`, the result was inactive.

For the compound `CN1CCCC1=O`, the outcome was inactive.

In the case of `CC(C)c1ccc(C(=O)N=C(N)N)cc1S(C)(=O)=O`, the call was inactive.

`Nc1ccc2c(c1)C(=O)c1ccccc1C2=O`: the outcome was inactive.

Turning to `CCCCCCCCCCCCCO`, the result was inactive.

For `Cc1ccc(C(C)C)c(O)c1`, the compound was called inactive.

With `CC(=O)Oc1ccccc1C(=O)O`, the compound was called inactive.

`Cc1cc(=O)[nH]c(=S)[nH]1`: the compound was classed as inactive.

`Cc1oc(-c2ccccc2)nc1CCOc1cccc2c1ccn2CCC(=O)O`: the call was inactive.

As to `CCCCCCOCCO`, the concentration at half-maximal activity (AC50) is 9.92 µM (active).

A word on the AC50: it is the midpoint of the concentration-response curve, whichever way the signal moves.
